Assay outcomes: PubChem, several laboratories
In the library only some 4% were active in any assay of this set; here they are far more common.
MazF activator: MazEF (E. coli) toxin RNase activation. P0AE70. FAM/BHQ RNA-DNA oligo cleavage fluorescence, 5 h. activation, % at 20 µM. actives 0.32% (n = 350,000); in the data active = activation above about 50%
Target sequence (P0AE70 whole entry, looked up): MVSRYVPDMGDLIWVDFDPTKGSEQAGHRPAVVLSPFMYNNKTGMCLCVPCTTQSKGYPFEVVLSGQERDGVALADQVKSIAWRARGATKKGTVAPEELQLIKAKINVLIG
FBA Mtb inh: Mtb fructose-bisphosphate aldolase inhibition. inhibition, % at 1 µM. actives 2.3% (n = 360,000). P9WQA3. purified M. tuberculosis FBA, fluorescence read-out. AID 588726;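 also: 0% = vehicle and 100% = reference inhibitor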
Target sequence (P9WQA3 whole entry, looked up): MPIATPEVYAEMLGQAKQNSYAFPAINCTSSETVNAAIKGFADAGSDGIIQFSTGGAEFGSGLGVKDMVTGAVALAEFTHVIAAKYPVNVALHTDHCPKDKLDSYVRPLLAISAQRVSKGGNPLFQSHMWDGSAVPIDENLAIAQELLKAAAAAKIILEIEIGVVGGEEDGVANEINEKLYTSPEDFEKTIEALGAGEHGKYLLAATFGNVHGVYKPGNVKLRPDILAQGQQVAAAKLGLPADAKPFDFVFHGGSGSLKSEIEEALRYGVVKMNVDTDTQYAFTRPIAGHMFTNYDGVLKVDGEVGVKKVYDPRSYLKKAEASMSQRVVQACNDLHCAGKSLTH
CCHF vOTU inh: blocks the CCHF virus ovarian tumor domain protease; inhibition, % at 11.5 µM; CCHFV vOTU protease, Pep-AMC fluorescence; actives 0.55% (n = 370,000); in the data active = inhibition above about 30%; also: 0% = vehicle wells with enzyme and 100% = no enzyme wells
Mtb betalactam: beta-lactam sensitization of Mtb H37Rv; M. tuberculosis H37Rv growth with meropenem, percent inhibition; inhibition, % at 25 µM; actives 0.27% (n = 330,000); call rule not given here;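 also: growth measured after seven days incubation then overnight dye step; 0% = bacteria only wells and 100% = bacteria with antibiotic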
GDH-TPI counter-1: GDH-TPI coupled enzyme inhibition counter-screen | GDH-TPI coupled enzyme counterscreen, NADH absorbance | inhibition, % at 4.8 µM | actives 1.2% (n = 360,000) | AID 588335; in the data active = inhibition above about 30%;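 also: 0% = DMSO wells and 100% = wells lacking the enzyme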
Mtb FBA confirm: Mtb FBA inhibition, confirmed; shares compounds with FBA Mtb inh; purified M. tuberculosis FBA, fluorescence read-out; inhibition, % at 1 µM; actives 78% (n = 5,600); AID 651616;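 also: 0% = vehicle wells and 100% = reference inhibitor wells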
GDH-TPI counter-2: inhibits GDH-TPI coupling enzymes, flagging Mtb FBA hits; shares compounds with FBA Mtb inh; GDH-TPI coupled enzyme counterscreen, fluorescence; inhibition, % at 1 µM; actives 81% (n = 5,600); in the data active = inhibition above about 10%
Numbers without * were called inactive; / = not tested or not shown; + = active, no number. Rule as the data show it, unless noted: active = inhibition above about 27%; inactive = the rest.

SMILES	MazF activator	FBA Mtb inh	CCHF vOTU inh	Mtb betalactam	GDH-TPI counter-1	Mtb FBA confirm	GDH-TPI counter-2
Cc1ccc2nc(Cc3ccc(N)cc3)[nH]c2c1	2	1	9	-5	9	/	/
Cc1ccc(CCNC(=O)Cn2ccc3cc(S(=O)(=O)N4CCCC4)ccc32)cc1	0	84*	-1	7	-8	44*	27*
C/C=C/c1ccccc1OCCCN1CCC(C(O)(c2ccccc2)c2ccccc2)CC1	/	/	18	/	/	/	/
CCOc1ccc(CN2CCNC(=O)C2CC(=O)NCCc2nc(C)c3c(n2)CCC3)cc1 (stereo not given)	15	28*	2	/	5	+	154*
CCCCNc1ccccc1C(=O)OCC(=O)Nc1ccc(S(N)(=O)=O)cc1	-3	48*	-34	46	-11	34*	23*
Cc1cccc(C)c1NC(=O)COc1ccc2c(C)c(Cc3ccccc3)c(=O)oc2c1	-11	57*	-15	0	16	+	193*
Cc1ncc(CO)c(/C=N/NC(=O)c2ccoc2C)c1O	-19	33*	-57	/	10	2	3
C=CCN(C)CC#Cc1ccc(OC)cc1	/	/	6	/	/	/	/
COc1cc(/C=C/c2nc3ccccc3c(=O)[nH]2)cc(Cl)c1O	-23	-4	13	7	2	/	/
COc1cc(OC)cc(C(=O)N2CCN(c3ccc(N4CCOCC4)nn3)CC2)c1	-1	28*	-58	-6	12	-3	-8
Cc1ccc(-c2nc3ccccc3[nH]2)s1	4	58*	-49	-9	30	68*	63*
CCCC1C2CN(C(C)C)CC=C2C(C#N)=C(N)C1(C#N)C#N (stereo not given)	-33	46*	-30	-3	16	26	29*
C/C=C(\C)C(=O)OC(C)(C)[C@@H]1Cc2cc3ccc(=O)oc3cc2O1	-9	93*	-56	-2	10	157*	114*
N#Cc1c(N)n(-c2cccc(O)c2)c2nc3ccccc3nc12	-3	84*	-142	100	20	+	+
CC1(C)Cc2c(C#N)c(NCCc3ccccc3)nc(-c3ccco3)c2CO1	-6	35*	0	-13	13	171*	135*
Oc1ccc2ccccc2c1N=Nc1ccc(F)cc1	-16	-6	-4	-8	1	/	/
CN1CCC(Oc2ccccc2Sc2ccccc2)CC1	-5	29*	7	-5	8	167*	130*
COc1ccc(-c2ccc3c(c2)S(=O)(=O)c2cccc(C(=O)NCCOc4ccccc4)c2C3=O)cc1OC	-17	52*	/	-10	11	39*	29*
Cc1ccc(-c2cc(C(=O)OCC(=O)N(C)c3c(N)n(Cc4ccccc4)c(=O)[nH]c3=O)c3ccccc3n2)o1	2	3	9	0	14	/	/
CCN(CC)CCn1c(=S)[nH]c2cc3c(cc2c1=O)OCO3	2	5	0	-2	2	/	/
COc1ccc(C2C(C(C)=O)=C(O)C(=O)N2c2nc3ccccc3s2)cc1OC (stereo not given)	-12	8	14	-2	9	/	/
O=C(NCCCCO)c1ccc2c3c(cccc13)CC2	4	64*	-5	1	7	-2	-3
c1cnc2nc(CSc3ncn[nH]3)cn2c1	7	88*	-67	1	3	184*	144*
CC(C)/C=N/Nc1nc2c(c(=O)n(C)c(=O)n2C)n1C	3	-1	-8	6	9	/	/
CCOC(=O)N/N=C/c1cc(OC)c(O)c(OC)c1	-2	4	-19	-4	16	/	/
SMILES	MazF activator	FBA Mtb inh	CCHF vOTU inh	Mtb betalactam	GDH-TPI counter-1	Mtb FBA confirm	GDH-TPI counter-2
CCOc1c2ccoc2nc2c(OC)c(OC)ccc12	3	67*	-46	-6	13	+	175*
O=C(COC(=O)c1cc(S(=O)(=O)N2CCCCC2)ccc1Cl)NC1CCCCC1	-3	-2	4	/	-10	/	/
Cn1nnnc1SCC(=O)Nc1nn(-c2ccccc2)nc1C(N)=O	16	28*	-4	-4	3	132*	89*
COCCn1cc(C(=O)NCCCN2CCC(C)CC2)c2c3ccccc3n(C)c2c1=O	3	28*	-8	-6	12	+	+
COc1cc(C(=O)N(Cc2cccnc2)Cc2cc3cc4c(cc3[nH]c2=O)OCCO4)cc(OC)c1OC	1	28*	-28	-1	17	110*	87*
C#CCOCCOCCOCCNc1nc(N2CCOCC2)nc(N2CCN(C(=O)Cn3cc(CCCCN)nn3)CC2)n1	4	1	3	/	0	/	/
COC(=O)[C@]12C[C@H](CC(=O)N3CCN(C(=O)c4ccco4)CC3)C(=O)N(CCC3=CCCCC3)C1=C[C@H](C(C)C)O[C@@H]2C1CC1	/	/	9	/	/	/	/
CCOc1ccc(-n2cnc3scc(-c4ccc(OC)c(OC)c4)c3c2=O)cc1	20	28*	13	9	-4	30*	21*
COCc1ccc(C(=O)N2CCCC(C(=O)c3ccc(SC)cc3)C2)s1 (stereo not given)	3	4	2	-2	10	/	/
CC1(C)CC(=O)c2cc(OCC(=O)O)ccc2O1	-7	64*	-102	-5	15	101*	75*
CCCOc1ccc(C(=O)N2CCC(Oc3cccnc3)CC2)cc1	/	/	-7	/	/	/	/
O=C(NC(=S)NNC(=O)c1ccccc1O)c1cccc([N+](=O)[O-])c1	-8	1	-7	11	8	/	/
COc1ccc(CCCNC(=O)C2(C)Cc3c(-c4ccc5c(c4)OCO5)ccnc3O2)cc1 (stereo not given)	/	20	4	/	4	/	/
COc1ccc(NC(=S)Nc2cccc3ccccc23)cc1OC	-5	42*	-3	-21	7	35*	33*
Cc1ccccc1NC(=O)N(C)[C@H]1C[C@H]2c3[nH]c4c(-c5ccc6c(c5)OCO6)cccc4c3CCN2C[C@H]1[C@H](C)O	/	/	-1	/	/	/	/
Nc1c(S(=O)(=O)c2cc(Cl)ccc2Cl)c2nc3ccccc3nc2n1CCN1CCOCC1	-3	13	-12	-9	20	/	/
CCCCCCCCN1C(=O)[C@@H](CC(=O)N2CCN(C(=O)OCC)CC2)C[C@@]2(C(=O)OC)C1=C[C@H](COCc1ccccc1)O[C@@H]2C	/	/	14	/	/	/	/
O=C(c1ccccc1)N1CCC(Oc2cccnc2)CC1	/	/	-5	/	/	/	/
COC(=O)CSc1nc(C)c(C(C)=O)cc1C#N	-5	0	-2	1	10	/	/
CCCCc1cc(=O)oc2cc(C)cc(OC(C)C(=O)NC(Cc3c[nH]c4ccc(O)cc34)C(=O)O)c12 (stereo not given)	6	37*	-18	-6	16	132*	102*
